Percent Effect data for 3 compounds are collected here from ChEMBL document CHEMBL3988442, “University of Dundee, Small-Polar-MMV Screening Library” (2021).

Experiment [1] has as its target T1, Aspartate--tRNA(Asp/Asn) ligase (Mycobacterium tuberculosis (strain ATCC 25618 / H37Rv)) (UniProt P9WFW3). Further: in the data most compounds retested in dose-response had high values.
T1 sequence (whole entry): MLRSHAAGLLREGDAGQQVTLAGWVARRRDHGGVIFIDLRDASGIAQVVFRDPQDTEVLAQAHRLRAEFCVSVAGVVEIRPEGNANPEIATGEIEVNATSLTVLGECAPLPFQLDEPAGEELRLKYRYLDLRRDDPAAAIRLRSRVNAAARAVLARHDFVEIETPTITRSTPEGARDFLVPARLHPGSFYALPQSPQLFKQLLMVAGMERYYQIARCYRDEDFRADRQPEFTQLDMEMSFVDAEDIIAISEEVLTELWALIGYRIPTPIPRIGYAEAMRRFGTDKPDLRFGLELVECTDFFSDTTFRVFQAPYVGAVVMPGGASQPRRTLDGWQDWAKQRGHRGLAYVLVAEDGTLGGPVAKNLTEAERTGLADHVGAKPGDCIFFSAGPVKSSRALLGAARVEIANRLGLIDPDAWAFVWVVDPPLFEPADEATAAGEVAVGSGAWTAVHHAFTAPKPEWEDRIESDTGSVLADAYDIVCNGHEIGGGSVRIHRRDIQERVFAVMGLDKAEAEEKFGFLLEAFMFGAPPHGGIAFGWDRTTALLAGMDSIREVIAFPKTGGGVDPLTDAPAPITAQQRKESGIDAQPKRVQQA
The experiment in a line: Assay for Asp RNA synthetase-1 from Mycobacterium tuberculosis. Further details: scale not given: direction of the effect not stated beside the values. The note with it: 30 µM. Type of experiment: functional.

Experiment [2] has as its target Shiga toxin 2 (Escherichia coli O157:H7) (UniProt P09385+P09386). As to the kind of experiment: E. coli 0.157:H7 Shiga Toxin SOP - stx2 screening assay. Type of experiment: functional. Further details: scale not given: direction of the effect not stated beside the values. The settings on record: 30 µM.

In the case of `CN(C)C(=O)NC1COC2(CCN(Cc3nccn3C)CC2)C1` (stereo unspecified), the values for the Percent Effect in experiment [1] and in experiment [2] were 2.7% and -6.31%, respectively.

With `Cc1nc(C)n(C2CCCN(C(=O)c3ccc(N(C)C)nn3)C2)n1` (stereo unspecified), the Percent Effect is 0.605% in experiment [1] and 11.2% in experiment [2].

On to `O=C(C1CC1)N1CC[C@H](O)[C@@H]1Cc1ccccc1`, for which the Percent Effect in experiment [1] was -2%; in experiment [2], 1.84%.
